# Compounds with a hit are over-represented: about 19% of the library has one in this group of screens.
# DT40 TDP1 CPT – DT40-hTDP1 cell growth loss with CPT. Potency, µM (highest dose often 46.2 µM), inactives show at the highest dose activity change, negative = growth inhibition, actives largely listed as inhibitors. chicken DT40 Tdp1-/-;hTDP1 cells + 20 nM CPT, ATP luminescence, 48 h. 420,000 compounds, 12% hits; note: potency is the fitted concentration of half-maximal effect; nearly all actives have a fitted effect of over 55% in size
#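 Chicken DT40 Tdp1-/- cells stably complemented with human TDP1 were seeded at 400 cells/well in medium containing 20 nM camptothecin, exposed to pin-transferred compounds, and grown at 37 °C for at least 48 hr. Viability was read as ATP luminescence.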
# TDP1 cell noCPT – qHTS for Inhibitors of human tyrosyl-DNA phosphodiesterase 1 (TDP1): qHTS in cells in absence of CPT; DT40 Tdp1-/- hTDP1 cells, no CPT, ATP luminescence, 48 h; Potency, µM (top dose mostly 46.2 µM), for inactives: top-dose activity change, negative = growth inhibition, most hits filed as inhibitors; 420,000 compounds, 15% hits; AID 686978, 2013; note: potency is the fitted concentration of half-maximal effect; nearly all actives have a fitted effect of over 55% in size
#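 Compound effects on proliferation are scored in DT40 Tdp1-/-;hTDP1 cells in the absence of CPT. ATP levels (CellTiter-Glo luminescence) are recorded after a ≥48 hr, 37 °C incubation.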
# IL-1B inflam inh – inhibitors of inflammasome signaling (IL-1 beta secretion) | activity change, % at 57.5 µM | AID 743279 | 360,000 compounds, 4.7% hits | THP-1 LPS/ATP IL-1B secretion, AlphaLISA, 16 h; active compounds read low; in the data active = activity change below about -50%; inconclusive = mostly about -30% to -49%
#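 Secreted IL-1B measured by AlphaLISA bead assay after 16 h compound exposure of THP-1 cells; compounds (final up to 57.5 uM) added 1 h before LPS (250 ng/mL) and ATP (1.25 mM) stimulation; lower signal means less secretion.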
# HT1080NT lethal – kills 2HG-producing HT-1080-NT fibrosarcoma cells. HT-1080-NT fibrosarcoma viability, CellTiter-Glo ATP luminescence, 48 h. Potency, µM (series often up to 46.1 µM), for the others: at the highest dose activity, negative = less viability, most hits filed as cytotoxic. 360,000 compounds, 1.6% hits. AID 686970;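 note: NT is the 2HG producing partner of a matched IDH1 knockdown line; potency is the fitted concentration of half-maximal effect; 0% = DMSO-treated cells and -100% = media-only wells without cells; nearly all actives have a fitted effect of over 55% in size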
#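 Luminescent CellTiter-Glo readout after 48 hours of compound exposure at 37 degrees C defined viability of HT-1080-NT cells. Activity was normalized to DMSO wells and cell-free media wells; concentration-response curves were fitted and assigned curve classes.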
# HT1080 IDH1KD tx – kills HT-1080 cells with IDH1 knockdown; 360,000 compounds, 2% hits; Potency, µM (top dose mostly 46.1 µM), for the others: at the highest dose activity, negative = toxicity, usual class: cytotoxic; AID 686971; HT-1080 IDH1 knockdown viability, ATP luminescence, 48 h;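 note: potency is the fitted concentration of half-maximal effect; 0% = DMSO wells and -100% = cell-free medium wells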
#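 CellTiter-Glo luminescence after 48 h compound exposure at 37 degrees C of IDH1-knockdown HT-1080 cells in 5% FBS RPMI. %Activity scaled between DMSO wells and cell-free media wells, with curves fitted and assigned curve classes.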
# The depositor's hits bear a star; ? = inconclusive; . = no result given. Unless noted, calls come from the whole dose curve; as a rule, active = well fitted curve in the direction sought with a large enough effect; inconclusive = small, poorly fitted or top-dose-only effect, or another doubt; inactive = no such curve, though single readings can be large; an effect the other way counts as inactive or inconclusive. Unless noted, % is set by controls: 0 for no effect and ±100 for the full control effect.
SMILES,DT40 TDP1 CPT,TDP1 cell noCPT,IL-1B inflam inh,HT1080NT lethal,HT1080 IDH1KD tx
O=C(NCc1ccccc1)c1ccc(Cn2c(=O)c3cccn3c3cccnc32)cc1,-6%,-23%,.,.,.
CCOc1ccc(CC(=NCCc2ccccc2)C2=C(O)CC(C)(C)CC2=O)cc1OCC,15µM*,16µM*,-66*,0%,-1%
CCc1noc(C)c1C(=O)Nc1ccc(-c2nnc3n2CCCCC3)cc1,-4%,-17%,-15,0%,0%
Cc1cccc(C(=O)N[C@H](C(=O)Nc2ccc3c(c2)OCO3)C(C)C)c1,-21%,-17%,-20,-14%,-2%
Cc1cccc(C)c1NC(=O)C(c1ccc(-c2ccccc2)cc1)n1c(=O)c(-c2ccco2)nc2ccccc21 (configuration not stated),?,?,9,-27%,-20%
CCCOc1ccc(CCCN=C(N)N)cc1Cl,2.1µM*,2.1µM*,-90*,?,21µM*
COc1ccccc1-n1cnc2cc(C(=O)N3CCOCC3)ccc21,2%,23%,-3,9%,18%
Cc1ccc(C=C2C=C(c3ccccc3)OC2=O)cc1,?,26µM*,-19,-1%,8%
CCC(C)(C)C1CCC2(CC1)NC(=O)N(CC(=O)NC(C)CCc1ccccc1)C2=O (configuration not stated),?,12µM*,-5,-3%,-3%
c1ccc2cc(OCCCn3ccnc3)ccc2c1,21%,?,?,-1%,-2%
Cc1c(C)n(Cc2ccc(F)cc2)c2ccc(C(=O)N3CCN(c4ccc(F)cc4)CC3)cc12,21µM*,23µM*,.,.,.
COc1cc(OC)cc(-c2c(-c3cccs3)c3cc(-c4ccc5c(c4)OCCO5)ccc3n2C)c1,?,15µM*,-5,1%,5%
COc1cccc(N2CCN(S(=O)(=O)c3cc(-c4cc(C)no4)ccc3C)CC2)c1,?,18µM*,.,.,.
NC(=O)CC(NC(=O)c1ccccc1)c1ccc(N2CCCCCC2)c([N+](=O)[O-])c1 (configuration not stated),?,12µM*,12,-20%,-1%
O=S(=O)(Oc1ccc(Cl)cc1)c1cccc2cccnc12,6%,?,-15,-10%,6%
COc1ccccc1CNC(=O)c1ccc2nc(N3CCOCC3)sc2c1,-9%,-26%,3,20%,9%
CCO[C@@H]1OC(C(=O)N2CCN(Cc3ccc4c(c3)OCO4)CC2)=C[C@H](C2CC2)[C@H]1CCCO,?,?,-4,-2%,4%
Cc1ccc2nc(-c3ccc(SCC(=O)Nc4ccc5c(c4)OCCO5)nc3)[nH]c2c1,?,-59%,-15,6%,-5%
CCOc1ccccc1NC(=O)COC(=O)c1cn(CC)c2nc(C)ccc2c1=O,18µM*,?,.,.,.
CC(=O)N(c1ccc(C)cc1)S(=O)(=O)c1ccc(Cl)cc1,-7%,-5%,15,0%,-7%
CCOC(=O)C1(Cc2ccccc2C(F)(F)F)CCN(Cc2ccc(COC)o2)CC1,9.2µM*,8.2µM*,?,?,?
Cc1cccc(N2C(=O)CC(Sc3nccc(C)n3)C2=O)c1 (configuration not stated),?,-21%,24,17%,9%
COc1ccc(CN2C(=O)C(O)(CC(=O)c3c(C)n[nH]c3C)c3ccccc32)cc1OC (configuration not stated),?,?,0,1%,3%
COC(=O)c1c(Cl)c2n3ccccc3c(C)c(-c3ccccc3)c-2c1C(=O)OC,?,23µM*,-11,-13%,-2%
O=C(Nc1nnc(-c2ccc(Cl)cc2)o1)c1nc2ccccc2s1,?,21µM*,21,-2%,-16%
CCOc1ccccc1NC(=O)c1cc2c(=O)oc3ccccc3c2s1,-8%,-19%,.,.,.
